Reference: the antibiotic and cytotoxicity screens of Wong et al. (2023)
In all, about 39,000 compounds went through this assay and about 1,500 (3.8%) were called active. For the sample, actives were picked, then their nearest neighbours and some compounds at random.

What follows are compounds tested on HSkMC (human skeletal muscle cells) (assay: cytotoxicity call (relative viability < 0.9)). Details: 10 µM.
`C[C@@H]1CN([C@@H](C)CO)S(=O)(=O)c2ccc(C#CC3CC3)cc2O[C@@H]1CN(C)C(=O)c1cccc(F)c1` was tested, and the cytotoxicity call was “inactive”.
`C=CCNC(=O)[C@@H]1[C@H]2C(=O)O[C@H](c3ccccc3)[C@H](c3ccccc3)N2[C@H](c2ccccc2OCCO)[C@@]12C(=O)Nc1ccc(C#Cc3ccc(OC)cc3)cc12` was tested, and the cytotoxicity call was “inactive”.
With `C[C@H](CCC(=O)NCCS(=O)(=O)O)[C@H]1CC[C@H]2[C@@H]3[C@H](O)C[C@@H]4C[C@H](O)CC[C@]4(C)[C@H]3C[C@H](O)[C@]12C` the cytotoxicity call was “inactive”.
For `COc1ccc(S(=O)(=O)N(C)C[C@@H]2Oc3c(NC(=O)c4ccncc4)cccc3C(=O)N([C@H](C)CO)C[C@@H]2C)cc1`, the cytotoxicity call was “inactive”.
With `CCCC(=O)Nc1ccc2c(c1)C(=O)N(C)C[C@H](OC)[C@@H](C)CN(S(=O)(=O)c1cn(C)cn1)[C@@H](C)CO2` the cytotoxicity call was “inactive”.
In the case of `O=C(c1cccnc1)N1C[C@H]2[C@@H](c3ccccc31)[C@@H](CO)N2C(=O)CN1CCOCC1`, the cytotoxicity call is reported as “inactive”.
In the case of `C[C@H](CO)N1C[C@H](C)[C@H](CN(C)C(=O)Nc2ccccc2C(F)(F)F)OCc2cnnn2CCCC1=O`, the cytotoxicity call is reported as “inactive”.
For `O=C(NOCCO)c1cc(CN2OCCCC2=O)c(F)c(F)c1Nc1ccc(I)cc1F`, the cytotoxicity call was “inactive”.
In the case of `COc1ccccc1NC(=O)N(C)C[C@H]1OCc2ccccc2-c2c(n(C)c3ccccc23)C(=O)N([C@H](C)CO)C[C@H]1C`, the cytotoxicity call is reported as “inactive”.
`Cc1noc(C)c1NC(=O)Nc1ccc2c(c1)CC(=O)N([C@H](C)CO)C[C@@H](C)[C@H](CN(C)S(=O)(=O)c1cn(C)cn1)O2` was tested, and the cytotoxicity call was “inactive”.
`C[C@@H]1CN([C@H](C)CO)C(=O)c2cccc(NC(=O)C3CCCCC3)c2O[C@@H]1CN(C)C(=O)Nc1ccc(C(F)(F)F)cc1` was tested, and the cytotoxicity call was “inactive”.
With `C[C@@H]1CCCCO[C@H](CN(C)C(=O)Nc2ccc(F)cc2)[C@@H](C)CN([C@H](C)CO)C(=O)c2cc(NC(=O)Nc3cccc4ccccc34)ccc2O1` the cytotoxicity call was “inactive”.
With `CCC(=O)Nc1ccc2c(c1)OC[C@@H](C)N(C(=O)CN1CCOCC1)C[C@H](C)[C@@H](OC)CN(C)C2=O` the cytotoxicity call was “inactive”.
In the case of `CC1C=CC=CC=CC=CC=CC=CC=CC(OC2OC(C)C(O)C(N)C2O)CC2OC(O)(CC(O)CC(O)C(O)CCC(O)CC(O)CC(=O)OC(C)C(C)C1O)CC(O)C2C(=O)O` (configuration not stated), the cytotoxicity call is reported as “inactive”.
`CC(C)CC#Cc1ccc2c(c1)O[C@@H](CN(C)C(=O)Cc1cccnc1)[C@H](C)CN([C@@H](C)CO)S2(=O)=O` was tested, and the cytotoxicity call was “inactive”.
`C=CCC[C@H](Cc1ccc(F)cc1)C(=O)O[C@H](CNC(=O)[C@@H](CC=C)CC(=O)N[C@@H](CO)Cc1ccccc1)c1ccccc1` was tested, and the cytotoxicity call was “inactive”.
For `Cc1ccc(S(=O)(=O)N(C)C[C@H]2Oc3ccc(NC(=O)C4CC4)cc3C(=O)N([C@H](C)CO)C[C@@H]2C)cc1`, the cytotoxicity call was “inactive”.
In the case of `C[C@H]1CN([C@@H](C)CO)C(=O)c2cc(NS(=O)(=O)c3ccc(F)cc3)ccc2O[C@@H]1CN(C)Cc1ccc(-c2ccccc2)cc1`, the cytotoxicity call is reported as “inactive”.
In the case of `CC(C)NC(=O)N[C@H]1C=C[C@@H](CC(=O)NCCN2CCCC2)O[C@H]1CO`, the cytotoxicity call is reported as “inactive”.
With `C[C@@H]1CN([C@H](C)CO)C(=O)c2cc(NC(=O)NC3CCCCC3)ccc2O[C@@H]1CN(C)Cc1ccc(Oc2ccccc2)cc1` the cytotoxicity call was “inactive”.
`Cc1ccc2cccc(OCCOc3ccccc3C(C)C)c2n1` was tested, and the cytotoxicity call was “inactive”.
With `C[C@H](CO)N1C[C@H](C)[C@@H](CN(C)CC2CCCCC2)Oc2c(NC(=O)c3ccc(-c4nccs4)cc3)cccc2C1=O` the cytotoxicity call was “inactive”.
`COc1ccc(S(=O)(=O)N(C)C[C@@H]2Oc3ccc(N(C)C)cc3CC(=O)N([C@H](C)CO)C[C@@H]2C)cc1` was tested, and the cytotoxicity call was “active”.
For `O=C(Nc1ncc(SCCN2CCCC2)s1)[C@]1(c2ccc(S(=O)(=O)C3CC3)cc2)C[C@H]1C1CCCCC1`, the cytotoxicity call was “active”.
In the case of `OC[C@@H]1CC[C@@H]2O[C@H](CCc3ccc(C#Cc4ccccc4)cc3)[C@@H](n3cc(-c4ccccc4)nn3)C[C@@H]2O1`, the cytotoxicity call is reported as “active”.
`O[C@H]1[C@H](O)[C@@H](O)[C@H](O)[C@H](O)[C@H]1O` was tested, and the cytotoxicity call was “inactive”.
For `C[C@H](CO)N1C[C@H](C)[C@@H](CN(C)Cc2ccc(Oc3ccccc3)cc2)Oc2ccc(NC(=O)Nc3ccc(C(F)(F)F)cc3)cc2C1=O`, the cytotoxicity call was “active”.
For `C[C@H]1CN([C@@H](C)CO)C(=O)c2ccccc2-c2ccccc2CO[C@@H]1CN(C)Cc1ccccc1C(F)(F)F`, the cytotoxicity call was “active”.
With `CC1OC(OC2C(O)CC(OC3C(O)CC(OC4CCC5(C)C(CCC6C5CC(O)C5(C)C(C7=CC(=O)OC7)CCC65O)C4)OC3C)OC2C)CC(O)C1O` (configuration not stated) the cytotoxicity call was “active”.
For `COc1ccc(S(=O)(=O)Nc2ccc3c(c2)C(=O)N([C@H](C)CO)C[C@@H](C)[C@H](CN(C)C(=O)Nc2ccc4c(c2)OCO4)OCCCC[C@@H](C)O3)cc1`, the cytotoxicity call was “inactive”.
`C[C@@H]1CN([C@H](C)CO)C(=O)c2cc(NC(=O)Nc3ccccc3)ccc2O[C@@H](C)CCCCO[C@H]1CN(C)C(=O)C1CCCCC1` was tested, and the cytotoxicity call was “inactive”.
With `COc1ccc(CN(C)C[C@H]2OCCCC[C@H](C)Oc3ccc(NC(=O)c4ccccc4)cc3C(=O)N([C@H](C)CO)C[C@@H]2C)cc1` the cytotoxicity call was “inactive”.
With `CN[C@@H]1[C@@H](C)O[C@@H](O[C@H]2[C@H](C)O[C@@H](O[C@@H]3/C(C)=C/C[C@@H]4C[C@@H](C[C@]5(C=C[C@H](C)[C@@H](C(C)C)O5)O4)OC(=O)[C@@H]4C=C(C)[C@@H](O)[C@H]5OC/C(=C\C=C\[C@@H]3C)[C@]54O)C[C@@H]2OC)C[C@H]1OC` the cytotoxicity call was “active”.
`C[C@@H]1CN([C@H](C)CO)C(=O)Cc2cc(NC(=O)Nc3ccc(C(F)(F)F)cc3)ccc2O[C@@H]1CN(C)Cc1ccc(Oc2ccccc2)cc1` was tested, and the cytotoxicity call was “active”.
In the case of `C[C@@H]1CN([C@H](C)CO)C(=O)Cc2cc(NC(=O)Cc3cn(C)c4ccccc34)ccc2O[C@H]1CN(C)Cc1ccc(C(F)(F)F)cc1`, the cytotoxicity call is reported as “inactive”.
For `Cc1noc(C)c1S(=O)(=O)N(C)C[C@H]1Oc2ccc(NC(=O)C3CCCCC3)cc2CC(=O)N([C@H](C)CO)C[C@@H]1C`, the cytotoxicity call was “inactive”.
For `C[C@H](CO)N1C[C@H](C)[C@H](CN(C)S(=O)(=O)c2ccccc2)Oc2ccc(NC(=O)CCC(F)(F)F)cc2CC1=O`, the cytotoxicity call was “inactive”.
For `COc1ccc(CCNC(=O)[C@@]2(Sc3ccc(C)cc3)CC(=O)N(C3CCCCC3)[C@@H]2c2ccc(CO)cc2I)cc1`, the cytotoxicity call was “inactive”.
`C[C@@H]1CC[C@@]2(OC1)O[C@H]1C[C@H]3[C@H]4C[C@@H](O)[C@H]5C[C@@H](O[C@@H]6O[C@H](CO)[C@H](O[C@@H]7O[C@H](CO)[C@@H](O)[C@H](O[C@@H]8OC[C@@H](O)[C@H](O)[C@H]8O)[C@H]7O[C@@H]7O[C@H](CO)[C@@H](O)[C@H](O)[C@H]7O)[C@H](O)[C@H]6O)CC[C@]5(C)[C@@H]4CC[C@]3(C)[C@H]1[C@@H]2C` was tested, and the cytotoxicity call was “active”.
For `CCOC(=O)c1c(CN2CCN(c3ccccc3C)CC2)n(-c2ccccc2)c2cc(Br)c(O)cc12`, the cytotoxicity call was “active”.
For `C[C@H]1CN([C@@H](C)CO)C(=O)c2ccccc2-c2ccccc2CO[C@H]1CN(C)Cc1ccccc1C(F)(F)F`, the cytotoxicity call was “inactive”.
For `C[C@H](CO)N1C[C@H](C)[C@@H](CN(C)Cc2ccc(Cl)c(Cl)c2)Oc2ccc(NS(=O)(=O)c3ccc(F)cc3)cc2C1=O`, the cytotoxicity call was “inactive”.
`O=C(O)[C@H](O)c1ccc(F)cc1` was tested, and the cytotoxicity call was “inactive”.
In the case of `COc1ccc(S(=O)(=O)Nc2ccc3c(c2)C(=O)N([C@@H](C)CO)C[C@@H](C)[C@H](CN(C)C(=O)NC(C)C)O3)cc1`, the cytotoxicity call is reported as “inactive”.
In the case of `C[C@H](CO)N1C[C@H](C)[C@@H](CN(C)C(=O)Nc2ccc(F)cc2)Oc2ccc(NC(=O)Cn3cnnn3)cc2CC1=O`, the cytotoxicity call is reported as “inactive”.
In the case of `C[C@@H]1CCCCO[C@@H](CN(C)CC2CCCCC2)[C@@H](C)CN([C@H](C)CO)C(=O)c2cc(NC(=O)Nc3ccccc3)ccc2O1`, the cytotoxicity call is reported as “inactive”.
`C[C@H]1CN([C@@H](C)CO)C(=O)c2cc(NC(=O)Nc3ccccc3)ccc2O[C@H]1CN(C)C(=O)Nc1cccc2ccccc12` was tested, and the cytotoxicity call was “inactive”.
For `C[C@@H]1CN([C@H](C)CO)C(=O)c2cc(NC(=O)Nc3cccc4ccccc34)ccc2O[C@@H](C)CCCCO[C@@H]1CN(C)Cc1ccccc1`, the cytotoxicity call was “inactive”.
`C[C@H](CO)N1C[C@H](C)[C@H](CN(C)S(=O)(=O)c2ccccc2)Oc2ccc(NC(=O)Cc3ccccc3)cc2C1=O` was tested, and the cytotoxicity call was “inactive”.
In the case of `CC(C)NC(=O)N(C)C[C@H]1Oc2cc(C#Cc3cccc(F)c3)ccc2S(=O)(=O)N([C@@H](C)CO)C[C@@H]1C`, the cytotoxicity call is reported as “inactive”.
For `CCC(=O)Nc1ccc2c(c1)OC[C@@H](C)N(C(=O)CN1CCOCC1)C[C@@H](C)[C@@H](OC)CN(C)C2=O`, the cytotoxicity call was “inactive”.
For `C[C@H]1CN([C@@H](C)CO)C(=O)c2cccc(NC(=O)Nc3ccc4c(c3)OCO4)c2O[C@H]1CN(C)S(C)(=O)=O`, the cytotoxicity call was “inactive”.
With `C[C@@H]1CCCCO[C@H](CN(C)C(=O)Nc2cccc3ccccc23)[C@@H](C)CN([C@@H](C)CO)C(=O)c2cc(NS(=O)(=O)c3cn(C)cn3)ccc2O1` the cytotoxicity call was “inactive”.
`CC(C)[C@@H](CC[C@@H](C)[C@H]1CC[C@H]2[C@@H]3[C@H](O)C[C@H]4C[C@@H](NCCCNCCCCNCCCN)CC[C@]4(C)[C@H]3CC[C@]12C)OS(=O)(=O)O` was tested, and the cytotoxicity call was “active”.
For `C[C@@H]1CCCCO[C@@H](CN(C)Cc2ccc(C(F)(F)F)cc2)[C@H](C)CN([C@@H](C)CO)C(=O)c2cc(NC(=O)Nc3ccccc3)ccc2O1`, the cytotoxicity call was “inactive”.
With `NCc1nncn1-c1ccccc1` the cytotoxicity call was “inactive”.
For `C[C@H]1CN([C@@H](C)CO)C(=O)Cc2cc(NC(=O)c3ccncc3)ccc2O[C@H]1CN(C)C(=O)NC1CCCCC1`, the cytotoxicity call was “inactive”.
For `Cc1noc(C)c1NC(=O)Nc1ccc2c(c1)C(=O)N([C@@H](C)CO)C[C@H](C)[C@H](CN(C)C(=O)Nc1ccc(F)cc1)OCCCC[C@H](C)O2`, the cytotoxicity call was “inactive”.
`O=C(C[C@H]1CC[C@H]2NC[C@@H](O)COC[C@@H]2O1)NCCN1CCCCC1` was tested, and the cytotoxicity call was “inactive”.
For `COc1cc(Nc2ncc(F)c(Nc3ccc4c(n3)N(COP(=O)(O)O)C(=O)C(C)(C)O4)n2)cc(OC)c1OC`, the cytotoxicity call was “active”.
`NC(=O)[C@H]1[C@@H]2C(=O)O[C@@H](c3ccccc3)[C@@H](c3ccccc3)N2[C@@H](c2ccc(O)cc2)[C@]12C(=O)Nc1ccc(C#CC3(O)CCCCCC3)cc12` was tested, and the cytotoxicity call was “inactive”.
In the case of `COc1ccc(NC(=O)N(C)C[C@H]2OCCCC[C@@H](C)Oc3ccc(NS(=O)(=O)c4ccc(Cl)cc4)cc3C(=O)N([C@@H](C)CO)C[C@H]2C)cc1`, the cytotoxicity call is reported as “inactive”.
